Results on 29 compounds are retold here after PubChem BioAssay AID2717 (Broad Institute, 2010).

Molecules are shown by their SMILES. Screen size: about 300,000 compounds; about 3,200 (1.1%) were called active. Rule as the data show it: active = inhibition above about 75%; inconclusive = no clear call, values can overlap the other calls; inactive = below that; tested in HMLE shEcad cells. Only a selection was taken, and actives are over-represented in it overall.

A short description of this assay: cancer stem cell viability inhibitors, primary screen, luminescence (AID 2717). The following applies: cancer stem cell-like cells viability, at 7.5 µM, hits give high values.
As for `CCOc1ccccc1NC(=O)CCc1ccc(C)o1`, the inhibition (usually the relative decrease from the control value, in per cent) was 0.408% (inactive). Consider `COc1ccc(C(=O)Nc2cc(S(=O)(=O)N3CCCC3)ccc2Cl)cc1`, for which the inhibition is 7.7% (inactive). For the compound `NC1=NC(=O)C(Cc2cccc(Cl)c2Cl)S1` (centres undefined), the inhibition is 14.4% (inactive). In the case of `CCOc1ccc(Br)cc1S(=O)(=O)Nc1ccc(S(=O)(=O)Nc2cc(C)on2)cc1`, the inhibition was -12.8% (inactive).

With `CC(C)(c1ccccc1)c1ccc(OCCN)cc1`, the inhibition was 37% (inactive). In the case of `Cc1c(NC(=O)C(C)OC(=O)c2ccccc2O)c(=O)n(-c2ccccc2)n1C` (centres undefined), the inhibition was -18.3% (inactive). `O=C(COc1cccnc1[N+](=O)[O-])Nc1ccc(Cl)cc1F`: the inhibition was -1.01% (inactive). `CCCc1cc(=O)[nH]c(SCC(=O)c2c(N)n(CC(C)C)c(=O)n(C)c2=O)n1`: the inhibition was 83.8% (active). For the compound `CC1CCCCC1NC(=O)Cn1cnc2c1c(=O)n(C)c(=O)n2C` (centres undefined), the inhibition was -15.5% (inactive). For the compound `Cc1ccc(C(=O)NCC(=O)NC2CC2)cc1`, the inhibition is -14.8% (inactive).

Take `O=C(NC(Nc1nc2ccc([N+](=O)[O-])cc2s1)(C(F)(F)F)C(F)(F)F)c1ccccc1`: the inhibition was 98.4% (active). On to `COc1ccc2c(c1)O/C(=C\c1ccccc1O)C2=O`, for which the inhibition was -1.63% (inactive). Regarding `CN1CCN(c2ccc(S(=O)(=O)Nc3ccccc3)cc2[N+](=O)[O-])CC1`, the inhibition is 49.9% (inactive). On to `COc1ccc(NC(=O)Nc2ccc3c(c2)C(=O)N([C@H](C)CO)C[C@H](C)[C@@H](CN(C)C(=O)Nc2ccc4c(c2)OCO4)O3)cc1`, for which the inhibition was -11% (inactive). `Cc1cc(C)c[n+](-c2nc3ccccc3nc2[N-]S(=O)(=O)c2cccs2)c1`: the inhibition was -12.3% (inactive). For `O=C(CCc1ccccc1)Nc1ncc([N+](=O)[O-])s1`, the inhibition was 23.5% (inactive). Turning to `Cc1cccc(NC(=O)c2ccc(COc3ccccc3[N+](=O)[O-])o2)n1`, the inhibition is 54.5% (inactive). As to `Cc1cc(NC(=O)COC(=O)/C=C/c2ccc(C)o2)no1`, the inhibition is -11.7% (inactive). With `NC(=O)CC(NC(=O)Cc1cccc2ccccc12)c1ccc(NCc2cc(F)ccc2F)c([N+](=O)[O-])c1` (centres undefined) the figure was 4.74% (inactive); with `Cc1ccc(N2C(=O)C3C4C=CC(CC4)C3C2=O)cc1Br` (centres undefined), 84.8% (active); with `CN(C)c1nc(Nc2ccc(Cl)c(Cl)c2)nc(N(C)C)n1`, -14.7% (inactive). With `Oc1ccccc1C1=NN(c2ccccc2)C(c2ccccc2)C1` (centres undefined), the inhibition is 84.6% (active). Consider `COCCN(C(=O)c1ccco1)c1nnc(-c2ccc(OC)cc2)s1`, for which the inhibition was -23% (inactive). With `Cc1ccc2c(c1)c1ncn(CCC3=CCCCC3)c(=O)c1n2C` the figure was 79.2% (active); with `COc1ccc(C(=O)N2CCN(c3ccc(C(C)=O)cc3F)CC2)cc1S(=O)(=O)NC1CC1`, 1.55% (inactive); with `CC(=O)c1cccc(OCC(=O)OCC(=O)Nc2cc(S(=O)(=O)N3CCCCC3)ccc2C)c1`, 2.55% (inactive). Under `O=C(COc1ccc(F)cc1Br)NCC1COc2ccccc2O1` (centres undefined) stands 6.88% (inactive); under `CN=C(Nc1cccc(S(=O)(=O)N2CCOCC2)c1)c1ccccc1`, -5.3% (inactive).

As to `COc1ccc(C(=O)NCc2ccccc2C)cc1S(=O)(=O)NC1CCCC1`, the inhibition is 0.604% (inactive).
